Compound activity from PubChem BioAssay.
G9a block: blocks human histone lysine methyltransferase G9a; Q96KQ7; G9a H3K9 monomethylation, AlphaScreen, 2 h; Potency, µM (doses to about 102 µM), for inactives: at the top dose activity, negative = inhibition, hits mostly inhibitors; 350,000 tested, 8.8% active; AID 504332; also: % is scaled to controls: 0 for no effect and ±100 for the full control effect; nearly all actives have a fitted effect of over 75% in size
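Quantitative HTS format: methyltransferase activity on a biotin-tagged H3K9 peptide is measured by AlphaScreen, using a rabbit anti-monomethyl-H3K9 antibody with streptavidin donor and anti-IgG acceptor beads. Final levels are 20 nM enzyme, 500 nM peptide, 20 uM SAM; 2 h RT.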
BAZ2B block: inhibitors of human BAZ2B bromodomain. Q9UIF8. AlphaScreen BAZ2B-H3K14Ac peptide displacement. Potency, µM (doses to about 114 µM), for the others: top-dose activity change, negative = inhibition, hits mostly inhibitors. 360,000 tested, 4.4% active; also: % is scaled to controls: 0 for no effect and ±100 for the full control effect; nearly all actives have a fitted effect of over 60% in size
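Complex of BAZ2B and biotin-H3K14Ac (50 nM apiece) forms over 30 min at RT, then faces library compounds up to 110 uM for another 30 min; AlphaScreen beads added, 20 min dark incubation, luminescence read.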
GLS inhibitor: blocks human kidney-isoform glutaminase activity; O94925; GLS enzymatic activity, qHTS titration; Potency, µM (doses to about 45.5 µM), for inactives: at the top dose activity change, negative = inhibition, usual class: inhibitors; 410,000 tested, 0.21% active; also: % is scaled to controls: 0 for no effect and ±100 for the full control effect
Target sequence (O94925 whole entry, looked up, canonical isoform): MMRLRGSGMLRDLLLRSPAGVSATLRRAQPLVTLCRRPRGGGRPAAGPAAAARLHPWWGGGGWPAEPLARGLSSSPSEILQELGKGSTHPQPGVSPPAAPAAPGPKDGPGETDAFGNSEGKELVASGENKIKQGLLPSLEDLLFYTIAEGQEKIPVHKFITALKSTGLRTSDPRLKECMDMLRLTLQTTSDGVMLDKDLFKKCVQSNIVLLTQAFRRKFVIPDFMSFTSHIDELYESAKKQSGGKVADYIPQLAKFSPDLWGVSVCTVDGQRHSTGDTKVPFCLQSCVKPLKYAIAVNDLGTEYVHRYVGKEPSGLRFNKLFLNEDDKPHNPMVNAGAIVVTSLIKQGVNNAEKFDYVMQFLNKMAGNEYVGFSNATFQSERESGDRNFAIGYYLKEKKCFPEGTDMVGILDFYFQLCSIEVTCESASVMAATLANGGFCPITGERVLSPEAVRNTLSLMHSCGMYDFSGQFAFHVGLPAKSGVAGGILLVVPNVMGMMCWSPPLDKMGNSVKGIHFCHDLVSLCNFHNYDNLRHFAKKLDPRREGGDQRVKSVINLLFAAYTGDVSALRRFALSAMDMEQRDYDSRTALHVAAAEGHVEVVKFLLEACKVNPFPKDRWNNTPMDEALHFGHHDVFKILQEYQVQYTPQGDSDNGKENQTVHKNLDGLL
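Human kidney-isoform GLS in 45 mM KH2PO4 pH 8.2, 0.02% Tween-20, with compound, started with 1mM L-Glutamine (added stock). Glutamate oxidase/HRP/Amplex red coupled fluorescence read at start and after 30 min at RT.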
JMJD2A Tudor: inhibitors of human JMJD2A Tudor domain; O75164; Potency, µM (highest dose often 114 µM), for inactives: top-dose activity change, negative = inhibition, hits mostly inhibitors; 390,000 tested, 4.4% active; AlphaScreen JMJD2A-Tudor / H3K4me3 peptide binding; AID 504339; also: % is scaled to controls: 0 for no effect and ±100 for the full control effect; nearly all actives have a fitted effect of over 50% in size
HP1b chromo inh: HP1-beta chromodomain-methylated histone interaction inhibition. P83916. AlphaScreen HP1-beta / biotin-H3K9me3 peptide binding. Potency, µM (doses to about 114 µM), inactives show top-dose activity change, negative = inhibition, usual class: inhibitors. 390,000 tested, 0.56% active. AID 540317; also: nearly all actives have a fitted effect of over 70% in size
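HP1-beta protein (50 nM final) preincubated 30 min at room temperature with biotinylated H3(1-18)K9me3 peptide (50 nM) in PBS pH 7.4, 0.01% Tween-20, then compound added for 30 min. AlphaScreen streptavidin donor/nickel chelate acceptor beads (10 ug/mL final), 30 min dark, luminescence read.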
Starred values were filed as active, the others as inactive; ? = inconclusive; / = no result shown; [ ] = dose if it differs, or a comment. Sampled rows, rich in hits. Any-hit rate of the full collection: about 10%. Calls follow the shape of the dose curve; as a rule, active = well fitted curve in the direction sought with a large enough effect; inconclusive = small, poorly fitted or top-dose-only effect, or another doubt; inactive = no such curve, though single readings can be large; an effect the other way counts as inactive or inconclusive. Potency is read from the fitted curve at half-maximal effect.

SMILES	G9a block	BAZ2B block	GLS inhibitor	JMJD2A Tudor	HP1b chromo inh
Cc1nn(C(C)C(=O)NCCCN2CCCCCC2)c(=O)c2c1sc1ccccc12 (stereo not given)	50.1µM*	-22.5%	-6.4%	50.1µM*	15.6%
CCOC(=O)c1ccc(N/C=C/C(=O)C(C)(C)C)cc1	-19.8%	-20.1%	1.7%	-13.3%	47.0%
CCn1c(=O)cc(SCC(=O)NCCc2cccc(C)c2)c2ccccc21	-35.3%[59 µM]	-14.9%	3.6%	-10.1%	17.8%
COc1ccc(C(=O)CSc2ccc(-c3ccc(C)cc3)nn2)cc1	?	-3.0%	-5.5%	-0.7%	41.5%
COCc1c(Br)c(C)nc(OCC(=O)N/N=C/c2ccc(C)o2)c1C#N	-32.6%	-12.6%	0.6%	-7.7%	32.7%
CCn1c(SC(C)C(=O)O)nc2sc3c(c2c1=O)CCC3 (stereo not given)	?	50.1µM*	-10.1%	89.1µM*	8.8%
COCCNC(=S)Nc1cccc2cnccc12	50.1µM*	-6.3%	12.7%	-5.5%	30.6%
C=C(C)[C@H]1CC=C(C)/C(=N/NC(=O)CNc2ccccc2OC)C1	24.1%[0.0925 µM]	?	-9.2%	?	20.4%
Clc1ccc(-c2ncc3ccccn23)cc1	2.6%	?	5.4%	-14.7%	17.1%
C#CCn1cc(/C=N/NC(=O)c2cc3ccccc3o2)c2ccccc21	11.6%[59 µM]	-3.3%	9.4%	-10.3%	29.0%
CC(=Nc1ccc(Br)cc1)c1sc2ccccc2c1O	89.0%	-12.1%	-7.7%	-2.1%	78.8%
O=C(NCC1CCCO1)c1sc(=S)n2c1[nH]c(=O)c1ccc(C(=O)N3CCCCC3)cc12 (stereo not given)	44.7µM*	?	22.9%	?	-23.9%
CCOC(=O)C1CCN(c2cc3c(cc2NC(=O)c2ccccc2Br)n(C)c(=O)n3C)CC1	/	50.1µM*	20.8%	?	5.2%
NNC(=O)c1nc[nH]c1C(=O)Nc1ccccn1	-30.6%	2.51µM*	24.4%	2.82µM*	37.5%
Cc1ccc(S(=O)(=O)N=S(CCO)CCO)cc1	6.2%[59 µM]	6.2%	4.3%	-5.6%	8.5%
C[C@H](NC(=O)c1nc[nH]c1C(=O)NCC(=O)OC(C)(C)C)C(=O)OC(C)(C)C	-45.5%[59 µM]	?	0.8%	-26.1%	23.1%
CCS(=O)(=O)NCC(c1ccco1)N1CCN(c2ccc(F)cc2)CC1 (stereo not given)	6.7%[59 µM]	-20.3%	15.6%	-12.7%	33.7%
O=C(c1ccco1)N1CCN(S(=O)(=O)c2ccc(Oc3ccccc3)cc2)CC1	35.5µM*	-30.3%	0.4%	-34.0%	-3.9%
CCOC(=O)c1cnc(SCC(=O)Nc2ccc3c(c2)OCCO3)nc1N	8.7%[2.33 µM]	-3.1%	-1.6%	-20.8%	15.6%
CC1(c2ccccc2)NC(=S)N2C1NC(=S)N2c1ccccc1 (stereo not given)	50.1µM*	-34.9%	26.3%	?	14.6%
COCCN1C(=O)C(O)=C(C(=O)c2cccs2)C1c1ccccc1 (stereo not given)	17.8µM*	-20.5%	12.6%	-6.9%	28.2%
Cc1c(Br)c(=O)oc2c(C)c(O)ccc12	21.2%[59 µM]	10.6%	1.4%	-6.0%[57.1 µM]	61.7%
COc1ccc(CCNC(=O)CSCc2ccc([N+](=O)[O-])cc2)cc1OC	5.1%	-5.9%	?	20µM*	?
COc1ccc(CC(N)c2csc(NC(=O)Nc3ccc(F)cc3)n2)cc1 (stereo not given)	/	/	0.6%	/	/
COc1ccccc1N1CCN(C(=O)CSc2nnc(NC(=O)C3CC3)s2)CC1	-7.4%	6.2%	21.4%	0.7%	39.5%
SMILES	G9a block	BAZ2B block	GLS inhibitor	JMJD2A Tudor	HP1b chromo inh
Cc1ccc(S(=O)(=O)N2C[C@@H]3c4ccccc4N(S(=O)(=O)c4ccc(C)cc4)[C@@H]3[C@@H](C)C2CC(=O)c2ccccc2)cc1 (stereo not given in full)	/	/	0.5%	-15.8%	21.5%
N#CCCn1c(=S)[nH]c2ccccc21	7.08µM*	-2.9%	18.7%	-6.1%[57.1 µM]	-19.9%
Cc1ccc(CN2CCN(/N=C/c3cccn3C)CC2)c(C)c1	25.1µM*	50.1µM*	14.5%	39.8µM*	?
CCOC(=O)/C=C/C(=O)OCc1csc(CC(=O)Nc2ccccc2C)n1	28.9%	50.1µM*	3.3%	0.3%	50.4%
O=C(c1ccco1)N1CCN(C(=O)c2cccc3c2C(=O)N(C2CCCCC2)C3)CC1	44.7µM*	-21.3%	1.8%	-4.2%	20.2%
CN1CCCCCC1=Nc1ccc([N+](=O)[O-])cc1	/	/	-7.5%	-8.7%	8.0%
CCOC(=O)N1CCC(NCCNC(=O)c2ccc(Cl)cc2)CC1	6.31µM*	?	-8.4%	2.82µM*	-38.4%
C[C@H](N)CCCP(=O)(O)O	32.0%[59 µM]	/	/	/	/
Cc1ccccc1C(=O)Nc1ccc(S(=O)(=O)N2CCN(C)CC2)cc1	-31.3%[12.7 µM]	-6.5%	-2.3%	-1.9%	25.7%
Cc1ccccc1OCCCC(=O)Nc1ccc(N2CCOCC2)cc1	44.7µM*	0.6%	31.4%	-21.5%	9.1%
CO[C@H]1C[C@@H]2CC[C@@H](C)[C@@](O)(O2)C(=O)C(=O)N2CCCC[C@H]2C(=O)O[C@H]([C@H](C)C[C@@H]2CC[C@@H](O)[C@H](OC)C2)CC(=O)[C@H](C)/C=C(/C)[C@@H](O)[C@@H](OC)C(=O)[C@H](C)C[C@H](C)C=C/C=C\C=C/1C	/	/	/	-35.5%	15.5%
CN(CC(=O)NCc1ccc(F)cc1)S(=O)(=O)c1ccc2[nH]c3c(c2c1)CCCC3	15.8µM*	39.8µM*	10.9%	?	-1.5%
COc1cccc(-n2ccnc2SCC(=O)NCc2ccccc2)c1	?	-7.3%	4.8%	-21.6%	-1.1%
COc1ccc(/C=C2\SC(=S)N(CCCC(=O)Nc3ccc(C(=O)O)cc3)C2=O)cc1OC	/	50.1µM*	15.4%	?	-9.7%
C=CCn1c(CNC(=O)c2ccco2)nnc1SCC(=O)N1c2ccccc2Sc2ccccc21	?	79.4µM*	-1.3%	-22.7%	-4.7%
C[C@H](NC(=O)c1nc[nH]c1C(=O)N1CCN(c2ccccc2)CC1)C(=O)OCc1ccccc1	/	-11.2%	19.6%	-31.2%	21.0%
O=C(N/N=C/c1ccccc1Cl)c1ccncc1	/	8.3%	10.4%	-7.8%	23.2%
CCCCc1nnc2c(N(C)S(=O)(=O)c3ccccc3)nc3ccccc3n12	70.8µM*	-6.9%	8.0%	-7.2%	9.4%
Cc1ccnc(SCC(=O)c2cc3ccccc3o2)n1	44.7µM*	-10.8%	4.9%	-5.5%	24.8%
